CF NFkB block: cystic fibrosis NF-kB activation inhibition; KKLEB NF-kB-GFP reporter, PAF-induced, GFP fluorescence overnight; inhibition, % at 5 µM; 0.86% of 360,000 active; AID 588850;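 active = at least 50% inhibition at 5 µM, scaled per plate between neutral and stimulator controls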;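 also: PAF is a Pseudomonas aeruginosa culture filtrate used as stimulus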
Mdm2-MdmX inh: disrupts the human Mdm2-MdmX interaction; AID 485346; SaOS-2 split-luciferase Mdm2/MdmX complementation, luminescence; O15151+Q00987; inhibition, % at 8 µM; 3% of 330,000 active;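 active = inhibition of at least 50% at 8 µM in the primary screen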
Peg3 prom inh-1: reduces Peg3 promoter-driven luciferase expression in HeLa. HeLa PEG-Prom luciferase reporter, luminescence, overnight. inhibition, % at 20 µM. 1.7% of 360,000 active;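 active = inhibition of at least 50% at 20 µM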
HIF-2a block: blocks HIF-2a reporter activity; inhibition, % at 18.8 µM; 786-0 RCC cells HIF-2a reporter, luciferase luminescence, overnight; AID 624352; 0.72% of 360,000 active;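 active = inhibition of the luminescence signal of 40% or more relative to plate controls, in a single-dose primary screen at 18.75 µM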
ABHD5-PLIN5 inh: inhibitors of human ABHD5-perilipin-5 interaction | Q00G26+Q8WTS1 | Split G. princeps luciferase complementation, luminescence, 4 h | inhibition, % at 4 µM | 0.78% of 360,000 active | AID 602281;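 active = inhibition above the mean inhibition across every tested compound plus 3 SD, cut at about 22% in these data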
Target sequence (Q00G26 whole entry, looked up): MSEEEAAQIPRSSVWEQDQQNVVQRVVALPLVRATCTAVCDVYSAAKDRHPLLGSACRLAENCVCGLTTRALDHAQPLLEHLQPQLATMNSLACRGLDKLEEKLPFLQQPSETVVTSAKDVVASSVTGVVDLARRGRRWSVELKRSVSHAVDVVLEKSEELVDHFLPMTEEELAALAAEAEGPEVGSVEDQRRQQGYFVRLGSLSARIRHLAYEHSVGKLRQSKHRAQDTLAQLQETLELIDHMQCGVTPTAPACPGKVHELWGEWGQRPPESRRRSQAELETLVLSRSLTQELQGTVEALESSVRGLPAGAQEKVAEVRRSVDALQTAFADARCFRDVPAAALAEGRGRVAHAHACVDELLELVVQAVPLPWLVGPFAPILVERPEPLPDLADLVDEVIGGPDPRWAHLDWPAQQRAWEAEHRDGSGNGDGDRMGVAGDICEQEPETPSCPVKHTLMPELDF
Target sequence (Q8WTS1 whole entry, looked up): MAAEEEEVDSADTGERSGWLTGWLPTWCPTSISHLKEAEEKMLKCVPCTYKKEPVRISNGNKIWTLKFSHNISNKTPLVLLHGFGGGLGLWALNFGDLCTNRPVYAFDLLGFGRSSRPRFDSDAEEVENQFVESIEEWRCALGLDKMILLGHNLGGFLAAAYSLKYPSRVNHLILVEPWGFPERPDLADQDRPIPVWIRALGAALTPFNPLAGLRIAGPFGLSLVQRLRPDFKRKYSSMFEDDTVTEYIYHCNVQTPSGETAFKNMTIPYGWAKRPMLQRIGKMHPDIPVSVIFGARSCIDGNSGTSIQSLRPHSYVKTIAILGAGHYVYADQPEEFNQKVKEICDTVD
KKLEB tox: counter-screen for CF NF-kB inhibitors: cytotoxicity; 0.36% of 360,000 active; KKLEB CF airway cells viability, ATPlite luminescence, overnight; stronger effect = lower value; cells stimulated with P. aeruginosa culture filtrate; activity change (cytotoxicity), % at 5 µM;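 active = corrected activity change at or below -50% at 5 µM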
Mdm2 MdmX conf-1: confirmation of human Mdm2/MdmX interaction inhibitors. inhibition, % at 8 µM. shares compounds with Mdm2-MdmX inh. 55% of 10,000 active. Mdm2-MdmX binding, luminescent assay. AID 489028
FLuc counter: full-length luciferase inhibition in Mdm2/MdmX counter-screen | shares compounds with Mdm2-MdmX inh | SaOS-2 full-length luciferase counterscreen, luminescence | inhibition, % at 8 µM | 77% of 6,200 active | AID 504607;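 active = mean inhibition at 8 µM reaching about 37%, which flags the compound as non-specific, limit read from the data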;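 also: p53-null SaOS-2 cells with luciferase driven by a doxycycline-inducible promoter; compound on cells about two nights before reading with doxycycline added after day one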
Peg3 prom inh-2: Peg3 promoter inhibition confirmation | shares compounds with Peg3 prom inh-1 | HeLa PEG-Prom luciferase reporter, luminescence, overnight | inhibition, % at 20 µM | 84% of 1,300 active | AID 602417;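 active = at 20 µM dose, 40% or more inhibition averaged across four replicates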
CF NFkB inh conf: CF NF-kB inhibition confirmation, single concentration; KKLEB CF airway cells, PAF-induced NF-kB-GFP fluorescence, overnight; shares compounds with CF NFkB block; inhibition, % at 5 µM; 64% of 1,300 active;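 also: stimulus PAF is a Pseudomonas aeruginosa filtrate and not platelet activating factor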
ABHD5 PLIN5 conf: confirmation of human ABHD5-PLIN5 interaction inhibitors. shares compounds with ABHD5-PLIN5 inh. biochemical ABHD5-PLIN5 interaction, luminescence. inhibition, % at 4 µM. 67% of 2,200 active. AID 651612; in the data active = inhibition above about 23%
HNF4 split-luc: active in HNF4 split-luciferase counter-screen for ABHD5-PLIN5 inhibitors; shares compounds with ABHD5-PLIN5 inh; 77% of 2,200 active; inhibition, % at 4 µM; HNF4 dimerization, luminescence, biochemical; AID 651674;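 active = mean inhibition across replicate wells exceeding the computed hit threshold, cut at about 13% in these data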;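 also: light from luciferase halves that rejoin when HNF4 fusion proteins dimerize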
Mdm2 MdmX conf-2: confirmation of inhibitors of human Mdm2/MdmX interaction, set 2; inhibition, % at 8 µM; shares compounds with HIF-2a block; AID 504601; SaOS-2 split-luciferase Mdm2/MdmX complementation, luminescence; 99% of 740 active;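 active = mean inhibition of the luminescence signal across two replicates at or above 26 percent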
HIF-2a inh conf: HIF-2a inhibition, single concentration confirmation. inhibition, % at 18.8 µM. 786-0 RCC cells, HIF-2a luciferase reporter luminescence, overnight. shares compounds with HIF-2a block. 56% of 1,800 active. AID 651580;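 active = mean inhibition across four replicates of at least 40 percent at the single tested concentration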
HIF-1a cs: HIF-1a inhibition counter-screen for HIF-2a hits; shares compounds with HIF-2a block; MiaPaCa-2 HIF-1a luciferase reporter, desferoxamine, overnight; inhibition, % at 18.8 µM; 72% of 1,800 active;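 active = mean inhibition of the reporter signal across four replicates at the single tested dose of 50% or more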
Of the large screens only hits and unclear results are named; the others gave an inactive call (follow-up assays come after a bar, where shown). This is a sample that favours compounds with a hit; in the whole collection about 4.6% have one here. Rule as the data show it, unless noted: active = inhibition above about 40%; inactive = the rest.

O=C(NCc1ccccc1)c1onc(CSc2ccc(Cl)cc2)c1C(=O)NCC1CC1	none
CN(C)CCCn1cnc2c(c1=N)C(c1ccccc1)c1ccc3ccccc3c1O2 (stereo not drawn)	Mdm2-MdmX inh 100.3, Peg3 prom inh-1 108.7, HIF-2a block 92.6 | Mdm2 MdmX conf-1 100.2 | FLuc counter 51.8 | Mdm2 MdmX conf-2 103.0 | HIF-2a inh conf inactive | HIF-1a cs 105.8
Fc1ccc(Sc2nc(-c3ccccc3)nnc2C(F)(F)F)cc1	Mdm2-MdmX inh 78, Peg3 prom inh-1 84, HIF-2a block 85 | Mdm2 MdmX conf-1 inactive | HIF-2a inh conf inactive | HIF-1a cs 89
Cc1ccc(Nc2c(-c3ccccn3)nc3cc(C)ccn23)cc1	Mdm2-MdmX inh 92 | Mdm2 MdmX conf-1 89 | FLuc counter 55 | Mdm2 MdmX conf-2 88
Nc1ccc(-c2cc3ccccc3oc2=O)cc1	Mdm2-MdmX inh 52, HIF-2a block 88 | Mdm2 MdmX conf-1 inactive | FLuc counter 45 | HIF-2a inh conf 98 | HIF-1a cs 84
COc1cc2c(cc1OC)C(c1cc(Br)ccc1F)N(C(=O)CCl)CC2 (stereo not drawn)	CF NFkB block 105, Mdm2-MdmX inh 100, Peg3 prom inh-1 102, HIF-2a block 90, KKLEB tox -68 | Mdm2 MdmX conf-1 73 | FLuc counter 55 | Mdm2 MdmX conf-2 103 | HIF-2a inh conf 97 | HIF-1a cs 103
COC(=O)c1ccccc1S(=O)(=O)NCc1nc2nc(C)cc(C)n2n1	none
COc1ccc(S(=O)(=O)Nc2c(C(=O)O)[nH]c3ccc(OC)cc23)cc1	none
CCN(CC)CCn1c2ccccc2c2nc3ccc([N+](=O)[O-])cc3cc21	Mdm2-MdmX inh 78 | Mdm2 MdmX conf-1 77 | FLuc counter 57 | Mdm2 MdmX conf-2 83
CCc1nnc(NC(=O)c2nc(S(=O)(=O)Cc3cccc(C)c3)ncc2Cl)s1	CF NFkB block 90, Mdm2-MdmX inh 100, Peg3 prom inh-1 109, HIF-2a block 85, ABHD5-PLIN5 inh 33, KKLEB tox -90 | Mdm2 MdmX conf-1 99 | FLuc counter 51 | ABHD5 PLIN5 conf 82 | HNF4 split-luc 49 | Mdm2 MdmX conf-2 103
O=C(CCl)Nc1cccc(-c2cnc3ccccc3n2)c1	CF NFkB block 88, Mdm2-MdmX inh 97, Peg3 prom inh-1 79, KKLEB tox -64 | Mdm2 MdmX conf-1 99 | FLuc counter 55 | Peg3 prom inh-2 92 | Mdm2 MdmX conf-2 102
CCc1nc2c(OCc3ccc(F)c(F)c3)cccn2c1N(C)C(=O)c1ccc(OC)cc1	none (no result: Mdm2-MdmX inh)
COC1CCN(C(=O)c2ccc(OC3CCN(CCc4ccccc4)CC3)cc2)CC1	none
COc1cccc(/C=N/c2oc(-c3ccccc3)cc2C#N)c1O	none
Cn1nnnc1Sc1ncnc2scc(-c3ccc(C(F)(F)F)cc3)c12	CF NFkB block 72, Mdm2-MdmX inh 98, Peg3 prom inh-1 97, HIF-2a block 94, KKLEB tox -59 | Mdm2 MdmX conf-1 99 | FLuc counter 50 | Mdm2 MdmX conf-2 100 | HIF-2a inh conf 98 | HIF-1a cs 102
N#CCCN(C(=O)COC(=O)c1nc(Cl)ccc1Cl)c1ccccc1	none
Cc1csc(NC(=O)c2cc3c(s2)CCCC3)n1	none
Nc1cc2ccncc2c2ccccc12	CF NFkB block 65, Mdm2-MdmX inh 84 | Mdm2 MdmX conf-1 84 | FLuc counter 50 | Mdm2 MdmX conf-2 90
CCc1ccc2c(c1)NC(=O)C2(C)Cc1ccccc1 (stereo not drawn)	none (no result: Mdm2-MdmX inh)
Oc1ccc2ccccc2c1/C=N/Nc1nnc(-c2ncc[nH]2)c2ccccc12	Mdm2-MdmX inh 81 | Mdm2 MdmX conf-1 83 | FLuc counter 55 | Mdm2 MdmX conf-2 92
N/C(=N\OC(=O)c1ccc(Cl)cc1[N+](=O)[O-])c1ccccn1	none
N#Cc1c(N)nc2c3c(sc(=N)c2c1N)NC(=O)CC3c1ccccc1 (stereo not drawn)	none
N#CCCN(C(=O)CCl)c1cccc(Cl)c1	Mdm2-MdmX inh 100, Peg3 prom inh-1 54 | Mdm2 MdmX conf-1 92 | FLuc counter 54 | Mdm2 MdmX conf-2 101
CC(C)n1c(/C=C/[C@@H](O)C[C@@H](O)CC(=O)O)c(-c2ccc(F)cc2)c2ccccc21	Mdm2-MdmX inh 59, HIF-2a block 39 | Mdm2 MdmX conf-1 50 | FLuc counter 108 | HIF-2a inh conf inactive | HIF-1a cs inactive
Cc1[nH]c2ccccc2c1C(=O)CN1CCN(c2ccc(Cl)cc2)CC1	none
Cc1c(Cl)sn(-c2ccc(Cl)cc2)c1=O	CF NFkB block 79, Mdm2-MdmX inh 96, Peg3 prom inh-1 108, HIF-2a block 48, ABHD5-PLIN5 inh 26, KKLEB tox -90 | Mdm2 MdmX conf-1 99 | FLuc counter 52 | ABHD5 PLIN5 conf 78 | HNF4 split-luc 107 | Mdm2 MdmX conf-2 102
O=C(Nc1nc(-c2ccccc2)c(C(=O)c2ccccc2)s1)c1ccc(S(=O)(=O)N2CCCC2)cc1	none
NS(=O)(=O)c1cccc(NC(=O)COC(=O)c2ccc(S(=O)(=O)N3CCOCC3)cc2)c1	none (no result: Mdm2-MdmX inh)
Cc1cc(=O)oc2c(O)c(O)ccc12	none (no result: Mdm2-MdmX inh)
COc1ccc(/C=C/C(=O)NC(=S)NNC(=O)c2cccnc2)cc1	none

High-throughput results: PubChem BioAssay, several laboratories
